Screening results as filed in PubChem.
ROC1-CUL1 inh: blocks human RBX1-Cullin-1 di-ubiquitin formation. in vitro K48 di-Ub FRET, acceptor:donor ratio, 45 min. P62877+Q13616. inhibition, % at 10 µM. hit rate 0.6% among 140,000. AID 1347404; in the data active means inhibition above about 25%
* marks the source's active call; other numbers are inactive results. This excerpt belongs to a sample that is enriched for hits.

SMILES	ROC1-CUL1 inh
Cc1cc2ncc(S(=O)(=O)c3ccccc3)c(-c3ccc(Br)cc3)n2n1	4
O=C(CC(c1ccccc1)c1ccccc1F)N1CCC(N2CCOCC2)CC1 (stereo not given)	-3
CC(C)NS(=O)(=O)c1cccnc1Cl	-12
CCc1cc(I)ccc1NC(=O)c1ccc(C#N)cc1F	-11
CC(C)c1ccccc1C(c1ccccc1)C1C(=O)c2ccccc2C1=O (stereo not given)	1
CCOc1ccccc1/C=C1\C(=O)NN(c2ccc(C)c(C)c2)C1=O	47*
COc1ccccc1C(=O)Nc1cc(Cl)ccc1Cl	-2
CCOC(=O)N1CC=C2C(C#N)C(=N)C(C#N)(C#N)[C@H](c3cccc(F)c3)[C@H]2C1 (stereo not given in full)	6
COC(=O)c1ccccc1NC(=O)COc1ccc(C)cc1	-5
O=C(c1ccccc1)c1ccccc1Nc1nc(Cl)nc(Cl)n1	4
Cc1ccc(C(=O)c2coc3c2cc(O)c2ccccc23)cc1	-8
COc1cccc(C(=O)Oc2c(Sc3ccc(C)cc3)c(C)nn2C(C)(C)C)c1OC	-3
CC(=O)c1ccccc1-c1ccc2c(c1)CC(CNC(=O)Cc1cccc(C)c1)O2 (stereo not given)	7
O=C(O)c1cc(C(F)(F)F)ccc1Sc1ccccc1	58*
Nc1nc(CN2CCN(c3cccc(Cl)c3)CC2)nc(N2CCCCC2)n1	8
